# Source: PubChem BioAssay (NCI)
# About 79,000 compounds went through this panel and 15% of them were active in at least one assay; those are over-represented in the sample as a whole. Values without a mark were called inactive. Activity calls are given as the source filed them. Rule as the data show it: active = growth inhibition above about 70%; inactive = the rest.
# Legend:
# [1] = NCI Yeast Anticancer Drug Screen. Data for the rad50 strain (AID 155);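 also: 0% = growth of vehicle-only cultures of the same strain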; conditions: S. cerevisiae rad50 strain growth inhibition; at 50.0 µM; stronger effect = higher value
# How it was run: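 DNA repair mutant yeast, compound exposure, growth read-out; inhibition is taken relative to vehicle.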
# [2] = NCI Yeast Anticancer Drug Screen. Data for the mec2-1 strain (AID 157); conditions: S. cerevisiae mec2-1 strain, at 50.0 µM, stronger effect = higher value
# How it was run: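 Test agents were screened against the mec2-1 yeast strain, with defined DNA repair or cell cycle alteration. Growth was scored as inhibition against vehicle-only controls.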
# [3] = NCI Yeast Anticancer Drug Screen. Data for the sgs1 mgt1 strain (AID 161);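 also: 0% = growth of cultures given vehicle only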; conditions: S. cerevisiae sgs1 mgt1 strain, at 50.0 µM, stronger effect = higher value
# How it was run: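 Test agents were incubated with a DNA-repair-mutant yeast strain. Growth was then read and compared against vehicle-treated controls.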
# [4] = NCI Yeast Anticancer Drug Screen. Data for the cln2 rad14 strain (AID 165);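 also: 0% = growth equal to vehicle treated cultures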; conditions: S. cerevisiae cln2 rad14 strain, at 50.0 µM, stronger effect = higher value
# How it was run: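 Growth of compound-exposed yeast (cln2 rad14 genotype) measured and expressed as inhibition relative to vehicle.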
# [5] = NCI Yeast Anticancer Drug Screen. Data for the bub3 strain (AID 167); conditions: S. cerevisiae bub3 mutant strain, at 50.0 µM, stronger effect = higher value
# How it was run: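 In this screen, a yeast mutant lacking normal mitotic checkpoint function is challenged with compound. Relative growth versus vehicle gives the inhibition value.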
# [6] = NCI Yeast Anticancer Drug Screen. Data for the mlh1 rad18 strain (AID 175); conditions: S. cerevisiae mlh1 rad18 strain growth inhibition; at 50.0 µM; stronger effect = higher value
# How it was run: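 In this whole-cell yeast screen, a strain with altered DNA damage repair is challenged with compound, and its growth is measured against matched vehicle-treated controls.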
Structure (SMILES),growth inhibition [1],growth inhibition [2],growth inhibition [3],growth inhibition [4],growth inhibition [5],growth inhibition [6]
N#CC(c1ccccc1)C1CCN(Cc2ccccc2)CC1 (stereo not given),45.8%,20.8%,48.1%,47.8%,45.8%,33.1%
Cc1c(C)n(S(=O)(=O)c2ccccc2)c2ccccc12,20.6%,10.4%,21.4%,27.9%,13.2%,27.4%
CC(O)(c1ccco1)c1nc2ccccc2s1 (stereo not given),-10.4%,15.6%,0.55%,-6.2%,-1.25%,-11.8%
O/N=C(/Cc1ccccc1)CC(O)(C(F)(F)F)C(F)(F)F,90.8% (active),89.5% (active),87% (active),85.8% (active),86.7% (active),94.3% (active)
Nc1nc(CCC(=O)Nc2cccc(C(F)(F)F)c2)cc(-c2cccc3ccccc23)n1,-15.2%,17.4%,29.1%,0.8%,23.1%,2.3%
O=S(=O)(O)c1cccc2nsnc12,-0.35%,-2.05%,-3.6%,13.1%,9.5%,-1.3%
CC(Cc1ccco1)C(=O)O (stereo not given),9.2%,15.4%,-0.3%,-14%,1.9%,-11.2%
COc1ccc(C(C)(C)C#N)cc1,-20.7%,13.6%,-5.95%,-12.8%,-10.6%,31.6%
O=C(OCc1ccccc1)N(CCCCN(CCCNC(=O)C(F)(F)F)C(=O)OCc1ccccc1)CCCNC(=O)C(F)(F)F,-14.8%,-9.7%,21.4%,20.4%,21.8%,-33.8%
C1CCN=C(N2CCCCCC2)CC1,-16.9%,-4.2%,-5.8%,-33%,13.6%,-6.25%
CC1(c2ccc(Cl)cc2)NC(=O)NC1=O (stereo not given),-27.3%,3.1%,-7.65%,-29.5%,9.85%,-20.1%
CC(=O)C(Cc1cccc([N+](=O)[O-])c1)Cc1cccc([N+](=O)[O-])c1,-3.7%,-7.8%,-6.6%,-38%,15.8%,-9.45%
CC(C)CCNc1nc(N)[nH]c(=O)c1NC=O,-16.7%,16.1%,-0.55%,7.5%,2.7%,-56.6%
C=C1C(=O)OC2/C=C(\C)CC(O)/C=C(/CO)CC(OC(=O)/C(C)=C/C)C12 (stereo not given),-4.5%,-33.6%,-6.55%,-1.9%,-1.65%,-58.5%
CONCc1ccc(C(=O)NC(C)C)cc1,-10.6%,-6.75%,-5.95%,-3.65%,-0.3%,-11.8%
CCCCn1cnc2ccc3[nH]c(C)nc3c2c1=O,29.4%,-4.85%,34.1%,-3.55%,-6.35%,21.4%
CC1(C)S[C@@H]2[C@H](NC(=O)/C=C/c3ccccc3)C(=O)N2[C@H]1C(=O)O,15.3%,9.5%,9.2%,0.6%,25.6%,-5.5%
O=C1c2ccccc2C(=O)N1CCSCCSCCN1C(=O)c2ccccc2C1=O,-3.1%,-13.7%,12.6%,14.6%,-7.15%,10.2%
CCc1ccc(OC/C=C(\C)CCC2OC2(C)CC)cc1 (stereo not given),-4.15%,4.5%,19.8%,4%,32%,-2.8%
CN(C)Cc1onc(-c2c(Cl)cccc2Cl)c1C(=O)O,1.3%,8.2%,-9.95%,6.05%,21.2%,8.4%

Structure (SMILES),growth inhibition [1],growth inhibition [2],growth inhibition [3],growth inhibition [4],growth inhibition [5],growth inhibition [6]
NC(=O)C(=O)C(c1ccccc1)c1ccccc1,0.3%,4.55%,-1.1%,-4.05%,7.95%,-8.35%
CCN(CC)CC#CCCCN(CC)CC,-29.3%,-30.2%,-27.9%,1.75%,-44.5%,-7.6%
CCCCCCCCCCCCCCCCNC(=O)C(C)O (stereo not given),23.9%,3.2%,17.2%,-13.9%,7.7%,30.4%
CC1(C)C2CC3OC3(C)C1C2 (stereo not given),21.3%,-7%,12.4%,-55.9%,-19.9%,-10.8%
O=[N+]([O-])c1ccccc1SCl,11.7%,5.5%,5.05%,-21.9%,2%,6.7%
CC(=O)OC(C)C(=O)OCC1OC(OC(=O)C(C)OC(C)=O)C(OC(=O)C(C)OC(C)=O)C(OC(=O)C(C)OC(C)=O)C1OC(=O)C(C)OC(C)=O (stereo not given),7.6%,-13.8%,-10.6%,-42.4%,-12.1%,7.95%
CC(=O)Oc1cccc(OC(C)=O)c1,41.8%,38.9%,25.2%,12.1%,6.8%,34.9%
COc1ccc(C2(C#N)CCCC2)cc1,5.8%,12.4%,0.95%,-30.6%,0.7%,8.7%
O=C(c1ccccc1)c1cccc2cccc(C(=O)c3ccccc3)c12,3.2%,11.7%,-7.7%,6%,6.45%,-27.6%
C[CH2][Sn]([CH2]C)([O]P(=O)(C[Si](C)(C)C)c1ccccc1)[O]P(=O)(C[Si](C)(C)C)c1ccccc1 (stereo not given),0%,8.7%,4.2%,24%,53.2%,17.2%
c1ccc(Cc2ccc3ccccc3c2)cc1,35.3%,14.6%,11.8%,-26.6%,12.2%,50.2%
Cc1cc(=O)n(-c2cncc(Br)c2)[nH]1,1.5%,2.05%,1.5%,-17.5%,12.4%,7.75%
O=[N+]([O-])c1ccc(-c2nnc(C34CC5CC(CC(C5)C3)C4)o2)cc1,-26.7%,-1.2%,-13.4%,-5.9%,-11.2%,-30.1%
CCOC(=O)/C(Cc1ccc2c(c1)OCO2)=N\O,-3.05%,-16.1%,-12.9%,-2.25%,2.25%,-1.1%
Cc1ccc(C(=O)C[N+]2(C)CCOCC2)cc1,15.8%,-7.5%,16.6%,-21.9%,8.4%,20.4%
COC(=O)C1=CO[C@@H](C)[C@@H]2Cn3ccc4c5ccccc5nc-4c3C[C@H]12,2.4%,-17.4%,14%,4.5%,-3.9%,1.4%
Cn1c(=O)c2c(nc(NCCO)n2Cc2ccccc2)n(C)c1=O,20.1%,9.95%,7.2%,18.3%,8.45%,31.2%
C=CCOC(=O)Nc1cccc(O)c1,16.9%,-5.95%,3.2%,-57.6%,-29.6%,1.4%
Cc1ccc(S(=O)(=O)N/N=C2/CC3CCC2C3)cc1 (stereo not given),5%,1.3%,-19.7%,-9.4%,17.3%,-15.3%
CCOC(=O)CN1C(=O)CCC1=O,-6.6%,2.55%,-1.2%,-3.5%,1.45%,-5.95%
